Experimental data as given in PubChem BioAssay (Tox21).
Inconclusive results are not listed. Calls of active or inactive are those of the source. Calls follow the shape of the dose curve; as a rule, active = well fitted curve in the direction sought with a large enough effect in the repeat runs; inconclusive = weak or mixed curves; inactive = no such curve, though single readings can be large; an effect the other way counts as inactive or inconclusive.

How the values were obtained:
[1] = A CellTox Green Cytotoxicity Assay to monitor cytotoxicity in HepG2 cells - 32 hour (AID 1224883); also: nearly all actives have a fitted effect of over 50% in size; also: potency is read from the fitted curve at half-maximal effect
In short: (§1)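 Continuous culture of HepG2 cells with a membrane-impermeant DNA dye; rising fluorescence marks dead cells. Compound exposure lasted up to 40 h at 37 C, with reads every 8 h from 0 h.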

[2] = A CellTox Green Cytotoxicity Assay to monitor cytotoxicity in HEK293 cells - 8 hour (AID 1224884); also: nearly all actives have a fitted effect of over 35% in size; also: potency is read from the fitted curve at half-maximal effect
In short: (§2)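 Each value comes from one timepoint of a single continuous run in which HEK293 cells with CellTox Green were exposed to compound for up to 40 h at 37 C, dye fluorescence rising with cell death.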

[3] = qHTS RealTime-Glo MT Cell Viability Assay in HEK293 cells - 24 hour (AID 1224886); also: nearly all actives have a fitted effect of over 50% in size; also: potency is read from the fitted curve at half-maximal effect
In short: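 Nonlytic real-time viability readout: viable cells convert prosubstrate to NanoLuc substrate, giving luminescence proportional to live cell number. HEK293, 600 cells/well, compound added after 5 h, continuous culture at 37 C.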

[4] = A CellTox Green Cytotoxicity Assay to monitor cytotoxicity in HEK293 cells - 16 hour (AID 1224888); also: nearly all actives have a fitted effect of over 35% in size; also: potency is read from the fitted curve at half-maximal effect
In short: as §2

[5] = qHTS RealTime-Glo MT Cell Viability Assay in HepG2 cells - 0 hour (AID 1224889); also: nearly all actives have a fitted effect of over 50% in size
In short: (§3)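 Luminescence read-out: viable HepG2 cells reduce a prosubstrate to a NanoLuc substrate, giving a signal proportional to live cell number. Reads taken at 0, 8, 16, 24, 32 and 40 h of compound exposure at 37 C.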

[6] = A CellTox Green Cytotoxicity Assay to monitor cytotoxicity in HepG2 cells - 8 hour (AID 1224890); also: nearly all actives have a fitted effect of over 45% in size; also: potency is read from the fitted curve at half-maximal effect
In short: as §1

[7] = qHTS RealTime-Glo MT Cell Viability Assay in HEK293 cells - 8 hour (AID 1224887); also: nearly all actives have a fitted effect of over 50% in size; also: potency is read from the fitted curve at half-maximal effect
In short: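 qHTS format; HEK293 cells with NanoLuc/prosubstrate reagent, 37 C/5% CO2 for 5 h pre-dosing; compounds 23 nL in DMSO; luminescence at each time point reflects viable cells.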

[8] = qHTS assay to identify small molecule antagonists of the estrogen receptor alpha (ER-alpha) signaling pathway using the BG1 cell line in the presence of 0.1 nM 17-beta-estradiol - cell viability counter screen (AID 1259241); also: nearly all actives have a fitted effect of over 40% in size; also: potency is read from the fitted curve at half-maximal effect
In short: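 Cells were plated and left 24 hr, compounds in DMSO were pinned in, 17beta-estradiol was added to 0.1 nM final, and after 22 hr CellTiter-Fluor reagent was added for 30 min before fluorescence was read.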

[9] = qHTS RealTime-Glo MT Cell Viability Assay in HepG2 cells - 16 hour (AID 1224885); also: nearly all actives have a fitted effect of over 50% in size; also: potency is read from the fitted curve at half-maximal effect
In short: as §3

[10] = qHTS assay to identify small molecule antagonists of the androgen receptor (AR) signaling pathway using the MDA cell line in the presence of 0.5 nM R1881 - cell viability counter screen (AID 1259242); also: nearly all actives have a fitted effect of over 45% in size; also: potency is read from the fitted curve at half-maximal effect
In short: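 Fluorescence from CellTiter-Fluor, which reports protease activity of live cells, was read 30 min after reagent addition to MDA-kb2 cells that had been incubated 16 hr with compound and 0.5 nM R1881.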

Measured: Potency

C[n+]1c2cc(N)ccc2cc2ccc(N)cc21 (tested in a mixture with another compound)
inactive: [5]
active: [1] 21.3 µM | [2] 23.9 µM | [3] 9.52 µM | [4] 23.9 µM | [6] 23.9 µM

CN1CCN(C2Cc3ccccc3Sc3ccc(Cl)cc32)CC1 (stereo not given)
inactive: [7] | [5] | [8]
active: [1] 23.9 µM | [2] 19 µM | [4] 21.3 µM

CC(C)=CCCC(C)O (stereo not given)
not listed: [2]
inactive: all other assays above

CC(C)(C)c1cc(/C=C2\SC(=N)NC2=O)cc(C(C)(C)C)c1O
inactive: [2] | [5] | [8] | [10]
active: [1] 43.6 µM | [3] 49 µM | [6] 49 µM

C[C@@]12C(=O)OC(=O)[C@]1(C)C1CCC2O1
inactive: [2] | [4] | [5]
active: [1] 9.52 µM | [3] 6.74 µM | [6] 23.9 µM

Cc1c(C)n(Cc2ccccc2)c2ccc(C(=O)OCCN(C)C)cc12
inactive: [2] | [7] | [4] | [5] | [8]
active: [1] 23.9 µM

CC(C)c1cccc(C(C)C)c1N1C(=O)c2ccc(O)cc2C1=O
active: [1] 24.5 µM | [6] 38.9 µM
not listed: [3] | [9]
inactive: all other assays above

O=C[C@H](O)[C@H](O)[C@H](O)CO
not listed: [2] | [9]
inactive: all other assays above

O=C1OC(=O)c2ccc3c4c(ccc1c24)C(=O)OC3=O
not listed: [2] | [4] | [5]
inactive: all other assays above

O[C@@H](c1cc(C(F)(F)F)nc2c(C(F)(F)F)cccc12)[C@H]1CCCCN1
inactive: [8]
active: [1] 19 µM | [9] 21.3 µM | [3] 7.56 µM | [7] 7.56 µM | [6] 26.8 µM

O=C(O)Cc1ccc(OCCNC[C@H](O)c2ccccc2)cc1
not listed: [2] | [9]
inactive: all other assays above

Cc1c(-c2ccc(O)cc2)n(Cc2ccc(OCCN3CCCCCC3)cc2)c2ccc(O)cc12
inactive: [5]
active: [1] 10.7 µM | [9] 23.9 µM | [3] 2.68 µM | [7] 2.39 µM | [10] 29.8 µM

CCCCCCCCCCCCN(CCO)CCO
active: [1] 17.3 µM | [9] 48.8 µM | [3] 43.5 µM | [10] 60.9 µM
inactive: [8]

Clc1ccc(C(Cn2ccnc2)OCc2ccsc2Cl)c(Cl)c1 (stereo not given)
active: [1] 23.9 µM | [3] 15.1 µM
inactive: [4] | [5] | [6] | [8] | [10]

Cc1ccc2ccc3cccc4ccc1c2c34
inactive: [1] | [5] | [6] | [8] | [10]

CCCN(CCc1cccs1)[C@H]1CCc2c(O)cccc2C1
active: [1] 23.9 µM | [3] 7.56 µM | [7] 15.1 µM
inactive: [5] | [8] | [10]

CCCCCCCC(OC)OC
not listed: [1]
inactive: all other assays above

CCCCCCC(C)Nc1ccc(Nc2ccccc2)cc1 (stereo not given)
inactive: [1] | [4] | [6] | [8] | [10]
active: [3] 21.9 µM | [7] 19.5 µM

CCCC(O)C(O)CO (stereo not given)
not listed: [1]
inactive: all other assays above

CCCCC(CC)COC(=O)c1ccc(O)cc1 (stereo not given)
active: [1] 34.7 µM | [3] 54.7 µM | [6] 38.9 µM
inactive: [9] | [8] | [10]

CC(=O)c1ccccc1N
not listed: [2] | [3] | [7]
inactive: all other assays above

O=C(O)CCCCCCC(=O)O
inactive: [1] | [9] | [3] | [6] | [8] | [10]

CC(=O)OC(OC(C)=O)c1ccc([N+](=O)[O-])o1
inactive: [5] | [6]
active: [1] 55.9 µM | [3] 44.4 µM | [7] 39.6 µM | [8] 55.4 µM

C/C=C/C(=O)Oc1c(CCCCCC(C)C)cc([N+](=O)[O-])cc1[N+](=O)[O-]
inactive: [6]
active: [1] 38.9 µM | [9] 21.9 µM | [3] 19.5 µM | [8] 27.3 µM | [10] 15.4 µM

Clc1ccccc1CN1CCc2sccc2C1
not listed: [2] | [3] | [4]
inactive: all other assays above

CNCC[C@H](Oc1cccc2ccccc12)c1cccs1
inactive: [8]
active: [1] 19 µM | [9] 23.9 µM | [3] 23.9 µM | [10] 26.6 µM

CCOC(/C=C(\C)CCC=C(C)C)OCC
not listed: [1]
inactive: all other assays above

C=C[C@](C)(O)CC[C@@H]1[C@@]2(C)CCCC(C)(C)[C@@H]2CC[C@@]1(C)O
inactive: [5] | [8] | [10]
active: [1] 49 µM | [9] 49 µM | [3] 21.9 µM | [6] 54.9 µM
